Assay results published in publication PMC5540273 (PLoS ONE, 2017).

Legend:
AAK1 = details: concentration: 1 μM, replicates: in singlicate; n = 1
ABL1-nonphosphorylated = details: concentration: 1 μM, replicates: in singlicate; n = 1
ABL1-phosphorylated = details: concentration: 1 μM, replicates: in singlicate; n = 1
ABL2 = details: concentration: 1 μM, replicates: in singlicate; n = 1
ACVR1B = details: concentration: 1 μM, replicates: in singlicate; n = 1
ACVR1 = details: concentration: 1 μM, replicates: in singlicate; n = 1
ACVR2A = details: concentration: 1 μM, replicates: in singlicate; n = 1
ACVR2B = details: concentration: 1 μM, replicates: in singlicate; n = 1
ACVRL1 = details: concentration: 1 μM, replicates: in singlicate; n = 1
ADCK3 = system: T1, ADCK3; details: concentration: 1 μM, replicates: in singlicate; n = 1
T1 construct: gene CABC1

ADCK4 = details: concentration: 1 μM, replicates: in singlicate; n = 1
AKT1 = details: concentration: 1 μM, replicates: in singlicate; n = 1
AKT2 = details: concentration: 1 μM, replicates: in singlicate; n = 1
AKT3 = details: concentration: 1 μM, replicates: in singlicate; n = 1
ALK = details: concentration: 1 μM, replicates: in singlicate; n = 1
AMPK-alpha1 = system: T2, AMPK-alpha1; details: concentration: 1 μM, replicates: in singlicate; n = 1
T2 construct: gene PRKAA1

YSK4 = system: T3, YSK4
T3 construct: gene MAP3K19

p38-alpha = system: T4, p38-alpha
T4 construct: gene MAPK14
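Throughout, for %Inh: KINOMEscan kinase panel screen.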
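Throughout, for Kd: kd values determined as follow-up on hits from a single-replicate KINOMEscan panel screen.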

Row | SMILES | Kd (ZAK) | %Inh (AAK1) | %Inh (ABL1-nonphosphorylated) | %Inh (ABL1-phosphorylated) | %Inh (ABL2) | %Inh (ACVR1B) | %Inh (ACVR1) | %Inh (ACVR2A) | %Inh (ACVR2B) | %Inh (ACVRL1) | %Inh (ADCK3) | %Inh (ADCK4) | %Inh (AKT1) | %Inh (AKT2) | %Inh (AKT3) | %Inh (ALK) | %Inh (AMPK-alpha1) | Kd (YSK4) | Kd (p38-alpha)
1 | O=C(NCCNc1ccnc(Nc2ccc(F)cc2)n1)c1cc2ccccc2s1 [GSK1379874] | > 10000 nM | 0% | 0% | 0% | 7% | 0% | 9% | 0% | 0% | 0% | 0% | 27% | 0% | 0% | 0% | 5% | 0% |  | 
2 | CCCCCc1nc2c(N)ncnc2n1CCCCC [SKF-97255] |  | 6% | 31% | 30% | 0% | 26% | 0% | 0% | 0% | 13% | 1% | 0% | 0% | 0% | 0% | 0% | 3% |  | 
3 | COC(=O)Nc1nc2cc(Oc3ccc(NC(=O)Nc4cc(F)ccc4F)cc3)ccc2[nH]1.Cl [GW701424] |  | 30% | 94.5% | 40% | 74% | 0% | 0% | 0% | 0% | 0% | 7% | 40% | 0% | 4% | 0% | 28% | 0% |  | 
4 | Cc1cn2c(=O)cc(N3CCOCC3)nc2n1Cc1cccc(Cl)c1Cl [GSK2334006] |  | 14% | 73% | 63% | 41% | 9% | 18% | 8% | 23% | 0% | 7% | 17% | 0% | 26% | 26% | 6% | 29% |  | 
5 | Cc1nnc(-c2ccc3occ(-c4ccc(C(C)O)cc4)c3c2)o1 (centres unmarked) |  | 23% | 64% | 36% | 8% | 14% | 15% | 9% | 27% | 8% | 0% | 0% | 17% | 0% | 4% | 0% | 0% |  | 
6 | COc1cc2ncn(-c3cc(OCc4sccc4Cl)c(C(N)=O)s3)c2cc1OC [GSK448459] |  | 42% | 0% | 3% | 17% | 0% | 18% | 0% | 0% | 0% | 0% | 39% | 0% | 1% | 0% | 21% | 0% |  | 
7 | O=C(Nc1n[nH]c2cc(-c3cccc(F)c3)ccc12)C1CC1 [SB-735464] |  | 26% | 64% | 43% | 8% | 10% | 36% | 32% | 50% | 4% | 0% | 0% | 0% | 0% | 19% | 0% | 10% | 310 nM | 
8 | COc1cc(Nc2nccc(N3CCC(NC(=O)c4cccc(NC(C)=O)c4)C3)n2)cc(OC)c1OC (centres unmarked) [GSK1379754] |  | 76% | 0% | 0% | 13% | 0% | 63% | 17% | 18% | 0% | 10% | 36% | 0% | 0% | 0% | 29% | 8% |  | 
9 | Fc1ccc(-c2ncn(CCCN3CCOCC3)c2-c2ccccn2)cc1 [SB-211742] |  | 0% | 39% | 12% | 7% | 1% | 0% | 0% | 19% | 0% | 3% | 6% | 15% | 4% | 0% | 19% | 10% |  | 
10 | Cc1cccc(-c2nc(-c3ccc(S(C)(=O)=O)cc3)sc2-c2ccncc2)c1 |  | 8% | 0% | 0% | 29% | 0% | 0% | 0% | 0% | 0% | 0% | 0% | 0% | 20% | 0% | 5% | 1% |  | 540 nM
11 | N#Cc1ccc(-c2cc(-c3c[nH]nc3-c3ccccn3)ccn2)cc1 [GW693028] |  | 0% | 7% | 29% | 10% | 56% | 59% | 0% | 40% | 0% | 0% | 20% | 0% | 0% | 0% | 25% | 0% |  | 
